{"source": "PubChem BioAssay (NCATS)", "note": "Inconclusive results are not listed. Active and inactive are the calls of the source. Calls come from the whole dose curve; as a rule, active = well fitted curve in the direction sought with a large enough effect; inconclusive = small, poorly fitted or top-dose-only effect, or another doubt; inactive = no such curve, though single readings can be large; an effect the other way counts as inactive or inconclusive.", "data": [{"tested_on": "not listed separately", "assay": "NCATS anti-infectives library activity on HEK293 viability as a counter-qHTS vs the C. elegans viability qHTS (AID 1745854); note: % is set by controls: 0 for no effect and ±100 for the full control effect", "details": "HEK293 viability counter-screen; series mostly up to 41.8 µM; activity change, negative = cytotoxicity: at the top concentration", "in_short": "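Cytotoxicity in human HEK293 cells is measured by ATP-dependent CellTiter-Glo luminescence following a 24 hr incubation with titrated library compounds at 37C. Top final concentration is 41.7 uM.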", "values": [{"smiles": "Cc1c(O)c(=O)ccn1C", "activity change, negative = cytotoxicity": "-0.593% (inactive)"}, {"smiles": "CCCC(CCC)C(=O)OC1C[C@H]2CC[C@@H](C1)[N+]2(C)C", "note": "(stereo not given in full)", "activity change, negative = cytotoxicity": "-9.07% (inactive)"}, {"smiles": "CC(=O)N[C@@H]([C@@H](O)[C@H](O)[C@H](O)CO)[C@@H](O)CC(=O)C(=O)O", "activity change, negative = cytotoxicity": "-1.81% (inactive)"}, {"smiles": "NCCCC[C@H](N)C(=O)O", "activity change, negative = cytotoxicity": "-19.5% [at 0.334 µM] (inactive)"}, {"smiles": "O=C1c2c(O)cccc2[C@H]([C@@H]2O[C@H](CO)[C@@H](O)[C@H](O)[C@H]2O)c2cc(CO)cc(O)c21", "activity change, negative = cytotoxicity": "0.686% (inactive)"}, {"smiles": "Nc1nc(=O)n([C@@H]2CS[C@H](CO)O2)cc1F", "activity change, negative = cytotoxicity": "-3.36% (inactive)"}, {"smiles": "CNC(=O)[C@H](Cc1c[nH]c2ccccc12)NC(=O)[C@@H](CC(=O)NO)CC(C)C", "activity change, negative = cytotoxicity": "7.88% (inactive)"}, {"smiles": "Nc1ccc(N=Nc2ccccc2)c(N)n1", "activity change, negative = cytotoxicity": "-13.4% (inactive)"}, {"smiles": "CC(C)=CCC/C(C)=C/C=C/C(C)=C/C=C/C(C)=C/C=C/C=C(C)/C=C/C=C(C)/C=C/C=C(\\C)CCC=C(C)C", "activity change, negative = cytotoxicity": "-1.55% (inactive)"}]}, {"tested_on": "not listed separately", "assay": "Viability counterscreen for antagonist of constitutive androstane receptor (CAR) against the NCATS DSHEA and TCM libraries (AID 1794837);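 note: compound exposure lasted 24 h before viability reading; 0% is about no effect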", "details": "CAR reporter cell line viability counterscreen, qHTS; series mostly up to 40 µM; viability change, negative = cytotoxic: at the top concentration", "in_short": "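Cell viability, CellTiter-Fluor, Ex/Em 405/540 nm, 1 h at 37C. HepG2-CYP2B6-hCAR, 2,500 cells/well; cpds + CITCO 48 uM final (antagonist mode), 24 h, 37C/5% CO2.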", "values": [{"smiles": "CCCCC/C=C\\C/C=C\\C/C=C\\CCCCC(=O)O", "viability change, negative = cytotoxic": "-4.69% [at 5 µM] (inactive)"}, {"smiles": "CC(C)=CCC/C(C)=C/CC/C(C)=C/CC/C(C)=C/CC1=C(C)C(=O)c2ccccc2C1=O", "viability change, negative = cytotoxic": "-23.9% (inactive)"}, {"smiles": "CC/C=C\\C/C=C\\C/C=C\\CCCCCCCC(=O)O", "viability change, negative = cytotoxic": "11.4% (inactive)"}, {"smiles": "C=C1CC[C@H](O)CC1=C/C=C1\\CCC[C@]2(C)[C@@H]([C@H](C)/C=C/[C@H](C)C(C)C)CC[C@@H]12", "viability change, negative = cytotoxic": "-4.87% (inactive)"}, {"smiles": "CC/C=C\\C/C=C\\C/C=C\\C/C=C\\C/C=C\\CCCC(=O)O", "viability change, negative = cytotoxic": "2.49% (inactive)"}, {"smiles": "CCCCCCCCCCCC(=O)OCC(O)CO", "note": "(stereo not given)", "viability change, negative = cytotoxic": "0.497% (inactive)"}, {"smiles": "COC1=C(OC)C(=O)C(C/C=C(\\C)CC/C=C(\\C)CC/C=C(\\C)CC/C=C(\\C)CC/C=C(\\C)CC/C=C(\\C)CC/C=C(\\C)CC/C=C(\\C)CC/C=C(\\C)CCC=C(C)C)=C(C)C1=O", "viability change, negative = cytotoxic": "0.382% (inactive)"}, {"smiles": "CC/C=C\\C/C=C\\C/C=C\\C/C=C\\C/C=C\\C/C=C\\CCC(=O)O", "viability change, negative = cytotoxic": "9.04% (inactive)"}, {"smiles": "Oc1cccc(O)c1O", "viability change, negative = cytotoxic": "-13.2% (inactive)"}, {"smiles": "C=C1CC[C@H](O)C/C1=C\\C=C1/CCC[C@]2(C)[C@@H]([C@H](C)CCCC(C)C)CC[C@@H]12", "viability change, negative = cytotoxic": "-2.49% (inactive)"}, {"smiles": "Cc1ncc(C[n+]2csc(CCO)c2C)c(N)n1", "viability change, negative = cytotoxic": "4.46% (inactive)"}, {"smiles": "CC[C@H](CC[C@@H](C)[C@H]1CC[C@H]2[C@@H]3CC=C4C[C@@H](O)CC[C@]4(C)[C@H]3CC[C@]12C)C(C)C", "viability change, negative = cytotoxic": "7.85% (inactive)"}, {"smiles": "CC(C)=CCC/C(C)=C/C=C/C(C)=C/C=C/C(C)=C/C=C/C=C(C)/C=C/C=C(C)/C=C/C=C(\\C)CCC=C(C)C", "viability change, negative = cytotoxic": "12.1% (inactive)"}]}, {"tested_on": "not listed separately", "assay": "Viability counterscreen for agonist of constitutive androstane receptor (CAR) against the NCATS DSHEA and TCM libraries (AID 1794838); note: 0% is about no effect", "details": "HepG2 cell viability counterscreen, CAR agonist assay, co-treated with 0.75 µM CAR antagonist; series mostly up to 40 µM; activity change, negative = cytotoxicity: at the top concentration", "in_short": "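Viability by CellTiter-Fluor fluorescence, 405/540 nm, after 1 h at 37C. HepG2-CYP2B6-hCAR cells were exposed 24 h to test substances in presence of 0.75 uM PK11195 (final).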", "values": [{"smiles": "CCCCC/C=C\\C/C=C\\C/C=C\\CCCCC(=O)O", "activity change, negative = cytotoxicity": "-8.92% [at 5 µM] (inactive)"}, {"smiles": "CC(C)=CCC/C(C)=C/CC/C(C)=C/CC/C(C)=C/CC1=C(C)C(=O)c2ccccc2C1=O", "activity change, negative = cytotoxicity": "-28.4% (inactive)"}, {"smiles": "CC/C=C\\C/C=C\\C/C=C\\CCCCCCCC(=O)O", "activity change, negative = cytotoxicity": "25.5% (inactive)"}, {"smiles": "C=C1CC[C@H](O)CC1=C/C=C1\\CCC[C@]2(C)[C@@H]([C@H](C)/C=C/[C@H](C)C(C)C)CC[C@@H]12", "activity change, negative = cytotoxicity": "7.86% (inactive)"}, {"smiles": "CC/C=C\\C/C=C\\C/C=C\\C/C=C\\C/C=C\\CCCC(=O)O", "activity change, negative = cytotoxicity": "13.9% (inactive)"}, {"smiles": "CCCCCCCCCCCC(=O)OCC(O)CO", "note": "(stereo not given)", "activity change, negative = cytotoxicity": "7.16% (inactive)"}, {"smiles": "COC1=C(OC)C(=O)C(C/C=C(\\C)CC/C=C(\\C)CC/C=C(\\C)CC/C=C(\\C)CC/C=C(\\C)CC/C=C(\\C)CC/C=C(\\C)CC/C=C(\\C)CC/C=C(\\C)CCC=C(C)C)=C(C)C1=O", "activity change, negative = cytotoxicity": "11.4% (inactive)"}, {"smiles": "CC/C=C\\C/C=C\\C/C=C\\C/C=C\\C/C=C\\C/C=C\\CCC(=O)O", "activity change, negative = cytotoxicity": "17.8% (inactive)"}, {"smiles": "Oc1cccc(O)c1O", "activity change, negative = cytotoxicity": "-33.6% (inactive)"}, {"smiles": "C=C1CC[C@H](O)C/C1=C\\C=C1/CCC[C@]2(C)[C@@H]([C@H](C)CCCC(C)C)CC[C@@H]12", "activity change, negative = cytotoxicity": "-5.44% (inactive)"}, {"smiles": "Cc1ncc(C[n+]2csc(CCO)c2C)c(N)n1", "activity change, negative = cytotoxicity": "14.4% (inactive)"}, {"smiles": "CC[C@H](CC[C@@H](C)[C@H]1CC[C@H]2[C@@H]3CC=C4C[C@@H](O)CC[C@]4(C)[C@H]3CC[C@]12C)C(C)C", "activity change, negative = cytotoxicity": "16.9% (inactive)"}, {"smiles": "CC(C)=CCC/C(C)=C/C=C/C(C)=C/C=C/C(C)=C/C=C/C=C(C)/C=C/C=C(C)/C=C/C=C(\\C)CCC=C(C)C", "activity change, negative = cytotoxicity": "27.3% (inactive)"}]}, {"molecular_target": "Nuclear receptor subfamily 1 group I member 3 (Homo sapiens) (UniProt Q14994)", "sequence (Q14994 whole entry, looked up)": "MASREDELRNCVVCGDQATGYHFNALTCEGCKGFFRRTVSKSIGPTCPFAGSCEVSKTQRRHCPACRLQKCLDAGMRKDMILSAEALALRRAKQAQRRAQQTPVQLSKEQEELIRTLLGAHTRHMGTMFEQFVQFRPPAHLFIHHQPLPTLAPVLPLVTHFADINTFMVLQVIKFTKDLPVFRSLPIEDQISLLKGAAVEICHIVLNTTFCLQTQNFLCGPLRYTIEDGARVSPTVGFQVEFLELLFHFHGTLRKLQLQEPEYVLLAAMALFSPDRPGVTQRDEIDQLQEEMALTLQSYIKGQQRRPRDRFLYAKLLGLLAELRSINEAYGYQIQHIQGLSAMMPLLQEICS", "assay": "Primary qHTS for agonist of constitutive androstane receptor (CAR) against the NCATS DSHEA and TCM libraries (AID 1794839); note: 0% is about no effect", "details": "CAR agonist reporter cells, qHTS luminescence, CAR antagonist co-added at 0.75 µM; series mostly up to 40 µM; activation: at the top concentration", "in_short": "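Luminescence from ONE-Glo luciferase was the agonist read-out in HepG2-CYP2B6-hCAR cells exposed 24 h to test substances. Wells also held the CAR antagonist PK11195 at 0.75 µM final. Viability was by CellTiter-Fluor fluorescence.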", "values": [{"smiles": "CCCCC/C=C\\C/C=C\\C/C=C\\CCCCC(=O)O", "activation": "-21.9% [at 5 µM] (inactive)"}, {"smiles": "CC(C)=CCC/C(C)=C/CC/C(C)=C/CC/C(C)=C/CC1=C(C)C(=O)c2ccccc2C1=O", "activation": "11.3% (inactive)"}, {"smiles": "CC/C=C\\C/C=C\\C/C=C\\CCCCCCCC(=O)O", "activation": "5.2% (inactive)"}, {"smiles": "C=C1CC[C@H](O)CC1=C/C=C1\\CCC[C@]2(C)[C@@H]([C@H](C)/C=C/[C@H](C)C(C)C)CC[C@@H]12", "activation": "6.45% (inactive)"}, {"smiles": "CCCCCCCCCCCC(=O)OCC(O)CO", "note": "(stereo not given)", "activation": "9.59% (inactive)"}, {"smiles": "COC1=C(OC)C(=O)C(C/C=C(\\C)CC/C=C(\\C)CC/C=C(\\C)CC/C=C(\\C)CC/C=C(\\C)CC/C=C(\\C)CC/C=C(\\C)CC/C=C(\\C)CC/C=C(\\C)CCC=C(C)C)=C(C)C1=O", "activation": "14% (inactive)"}, {"smiles": "CC/C=C\\C/C=C\\C/C=C\\C/C=C\\C/C=C\\C/C=C\\CCC(=O)O", "activation": "12% (inactive)"}, {"smiles": "Oc1cccc(O)c1O", "activation": "-13.2% (inactive)"}, {"smiles": "Cc1ncc(C[n+]2csc(CCO)c2C)c(N)n1", "activation": "13.9% (inactive)"}, {"smiles": "CC(C)=CCC/C(C)=C/C=C/C(C)=C/C=C/C(C)=C/C=C/C=C(C)/C=C/C=C(C)/C=C/C=C(\\C)CCC=C(C)C", "activation": "8.05% (inactive)"}]}]}
